Screening results as filed in PubChem.
tim23-1 inh: growth inhibitors of tim23-1 mutant yeast, primary screen, luminescence, uHTS | S. cerevisiae tim23-1 growth, BacTiter-Glo luminescence, 24 h | inhibition, % at 20 µM | 1.3% of 330,000 active;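 active means growth inhibition of the mutant yeast at or above 50%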;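 further: temperature-sensitive mutant grown at 25 °C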
tim10-1 inh: growth inhibitors of tim10-1 mutant yeast, primary screen, luminescence, uHTS. inhibition, % at 20 µM. 2.2% of 330,000 active. S. cerevisiae tim10-1 ts strain growth, BacTiter-Glo, 24 h;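 active means inhibition of at least 40%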;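 further: mutant grown at 25 °C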
Mdm2-MdmX inh: inhibitors of human Mdm2-MdmX association, primary screen, cell-based, luminescence, split luciferase, SaOS-2, uHTS; inhibition, % at 8 µM; 3% of 330,000 active; SaOS-2 split-luciferase Mdm2/MdmX complementation;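 active means inhibition of at least 50% at 8 µM in the primary screen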
TIM10 inh: growth inhibitors of isogenic TIM10 control yeast, primary screen, counter-screen for tim10-1 yeast inhibitor project, luminescence, uHTS | S. cerevisiae TIM10 strain growth, BacTiter-Glo luminescence, 24 h | inhibition, % at 10 µM | 1.4% of 330,000 active | AID 463195, 2010;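 active means inhibition of 40% or more at the single tested concentration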;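 further: wild-type TIM10 isogenic control strain grown at permissive 25 °C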
MPTP inh: mitochondrial permeability transition pore inhibitors, primary screen, biochemical, isolated mouse mitochondria, absorbance. Ca2+ swelling absorbance, 30 min. AID 602449, 2012. inhibition, % at 10 µM. 1.4% of 360,000 active;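 active means inhibition of 50% or more, scaled per plate between neutral and stimulator controls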
Mdm2 MdmX conf: Mdm2-MdmX complex disruptors, retested hits, confirmation, luminescence, single concentration; shares compounds with Mdm2-MdmX inh; Mdm2-MdmX binding, luminescent assay; inhibition, % at 8 µM; 55% of 10,000 active; AID 489028, 2010; in the data active means inhibition above about 40%
Full FLuc ctr: full-length luciferase signal inhibition, confirmation, counter-screen for Mdm2/MdmX interaction inhibitor project, cell-based, single concentration, SaOS-2; shares compounds with Mdm2-MdmX inh; SaOS-2 full-length luciferase counterscreen, luminescence; inhibition, % at 8 µM; 77% of 6,200 active;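 active means mean inhibition at 8 µM reaching about 37%, which flags the compound as non-specific, limit read from the data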;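 further: p53-null SaOS-2 cells with luciferase driven by a doxycycline-inducible promoter; compound on cells about two nights before reading with doxycycline added after day one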
Hits are given with their value; n = inactive; x = no result shown. Hits are enriched below; roughly 6.3% of the tested compounds scored in any of these assays.

SMILES	tim23-1 inh	tim10-1 inh	Mdm2-MdmX inh	TIM10 inh	MPTP inh	Mdm2 MdmX conf	Full FLuc ctr
CCN(CC(=O)Nc1c(F)cccc1F)C(=O)c1ccc(OCC(=O)N2CCOCC2)c(OC)c1	x	x	x	x	n	x	x
CCOc1cccc2sc(N(CCCN(C)C)C(=O)c3ccc(S(=O)(=O)N(C)Cc4ccccc4)cc3)nc12	n	n	74.2	n	n	n	60.1
Cc1sc2nc(C(C)C)nc(SCC(=O)N3c4ccccc4CC3C)c2c1C (centres undefined)	n	n	56	n	n	n	x
COc1ccc(Br)cc1/C=C/c1ccc2cccc(O)c2n1	n	n	51	n	n	n	x
COc1ccc(-n2ncc3c(=O)n(CC(=O)Nc4ccc5c(c4)OCCO5)cnc32)cc1	n	n	n	n	n	x	x
CCCc1nc2oc3c(NCCN(C)C)ncnc3c2c2c1CCCC2	n	n	56	n	n	60	38
N#CCCN(Cc1cccnc1)CN1C(=O)c2ccccc2C1=O	x	x	x	x	n	x	x
O=C1/C(=C\c2ccccc2)SC(=S)N1CCC(=O)N1CCCCC1CCO (centres undefined)	n	n	72.1	n	n	n	x
COc1ccc([C@H]2C[C@@H](O)[C@H](n3cc(C4CC4)nn3)CN2C(=O)C2CCCCC2)cc1	x	x	x	x	n	x	x
CC(=O)/C(C#N)=C1\NC(=O)C(Cc2ccc(F)cc2)S1 (centres undefined)	n	n	n	n	n	x	x
COc1ccc(-c2cn(Cc3cccc(OC)c3)nn2)cc1	n	n	n	n	n	x	x
CC[C@@]1(C(=O)OC)N[C@H](CN(C)C(=O)c2ccc(C(C)(C)C)cc2)[C@@H]2C(=O)N(Cc3ccccc3)C(=O)[C@@H]21	n	n	n	n	n	x	x
O=C(CCC(=O)Nc1cccc(Cl)c1)N/N=C/c1cc([N+](=O)[O-])ccc1O	n	n	n	n	n	x	x
CC(=O)/C(C#N)=C1\NC(=O)C(Cc2ccccc2Cl)S1 (centres undefined)	n	n	87	n	n	91	n
COc1ccc(CNC(=O)C(c2ccc(C)cc2)N(Cc2cccs2)C(=O)c2ccc3c(c2)OCCO3)cc1 (centres undefined)	n	n	75	n	n	75	60
COC(=O)N/N=C/c1cn(Cc2ccc(Cl)cc2Cl)c2ccccc12	n	n	n	n	n	x	x
COc1ccc(/C=C2\SC(=S)N(CCCC(=O)N3CCCCC3CCO)C2=O)cc1 (centres undefined)	n	n	63.5	n	n	n	x
O=C(NCCCO)c1c(O)c2cccc3c2n(c1=O)CCC3	n	n	81	n	n	56	n
O=C(O)c1cc(C2CC2)nn1-c1ccccc1	n	n	n	n	n	x	x
CCOC(=O)C(C)N1c2cccc3cccc(c23)S1(=O)=O (centres undefined)	x	x	x	x	n	x	x
COC(=O)c1ccc2nc(-c3ccc(OC)c(OC)c3)c(Cc3cccc(F)c3)n2c1	x	x	x	x	n	x	x
COc1ccc(-c2cc(=O)[nH]c3ccccc23)cc1	n	n	58	n	n	n	x
COc1ccc(-c2c[n+]3c(n2-c2ccc(C)cc2)CCCCC3)cc1	n	n	62	n	n	40	49
Cc1cccc(N2CCN(C(=O)c3ccc(N4CCCC4=O)cc3)CC2C)c1 (centres undefined)	n	n	n	n	n	x	x
CC(=O)Nc1cn(-c2ccccc2)nc1-c1ccccc1	n	n	n	n	n	x	x
SMILES	tim23-1 inh	tim10-1 inh	Mdm2-MdmX inh	TIM10 inh	MPTP inh	Mdm2 MdmX conf	Full FLuc ctr
COc1cc(C(=O)NCC(c2cccs2)N2CCOCC2)cc(Br)c1OCc1ccccc1 (centres undefined)	n	n	51	n	n	42	39
CCOC(=O)C1(Cc2ccccc2)CCN(Cc2cnn(CC)c2)CC1	n	n	n	n	n	x	x
C=CC[C@@H](CC(=O)N(CCO)Cc1ccccc1)C(=O)N[C@H](COC(=O)[C@@H](CC=C)Cc1ccc(F)cc1)c1ccccc1	n	n	n	n	n	x	x
COC(=O)N1C(=O)[C@@](c2ccccc2)(C(C)C)N1C(=O)OC	n	n	55	n	n	n	x
O=Nc1ccc(O)c2ncccc12	n	n	n	n	n	x	x
O=C(CSc1ccccn1)Nc1nc2ccccc2s1	n	n	n	n	n	x	x
CCOc1cc(/C=N/NC(=O)Cc2ccc(C(F)(F)F)cc2[N+](=O)[O-])c(Br)cc1OC	n	n	77	n	n	55	n
CC1CCCCC1NC(=O)CCCn1c(=S)[nH]c2ccccc2c1=O (centres undefined)	n	n	n	n	n	x	x
Cc1cccc(/C=N/NC(=O)Cc2ccc(Cl)cc2)c1O	n	n	64	n	n	42	n
CC(C)(C)C(=O)NC(=S)N1CCc2ccccc21	n	n	n	n	n	x	x
COc1ncnc2c1ncn2CCCNC1CCN(Cc2ccccc2)CC1	x	x	x	x	n	x	x
CCC/C=C/c1ccc(CN2C(C)C(=O)N(Cc3cn(CCC4OCCO4)nn3)CCS2(=O)=O)cc1 (centres undefined)	x	x	x	x	n	x	x
Cc1ccc2c(C)c(C(=O)N3CCC(C(N)=O)(N4CCCCC4)CC3)oc2c1C	x	x	x	x	n	x	x
COc1ccc(/C=N/NC(=O)c2cc(C)oc2C)cc1OCc1ccccc1	n	n	62	n	n	n	x
CN(C)CCCNC(=O)c1ccc(-c2cc(O)c3ncccc3c2)cc1	n	n	55	n	n	n	55
Cc1ccc(OCc2nc(C#N)c(NCc3ccco3)o2)cc1	n	n	n	n	n	x	x
C[C@H]1CN([C@@H](C)CO)C(=O)c2cc(Br)cnc2O[C@@H]1CN(C)S(=O)(=O)c1cn(C)cn1	x	x	x	x	n	x	x
CCCCNc1c(-c2ccc(OC)c(Sc3ccc(OC)cc3)c2)nc2ccccn12	n	n	94	n	n	n	65
C=CCC[C@H](Cc1ccc(F)cc1)C(=O)OC[C@H](Cc1c[nH]c2ccccc12)NC(=O)[C@@H](CC=C)CC(=O)N[C@H](CO)Cc1ccccc1	n	n	85	n	n	n	x
CCOC(=O)c1ccc(-c2c(-c3cc(OC)c(OC)c(OC)c3)noc2C)cc1F	n	n	62	n	n	52	89
Cc1cccc(N2CCN(C3C(=O)Nc4ccccc4-n4nnnc43)CC2)c1C (centres undefined)	x	x	x	x	n	x	x
C[C@H]1CN([C@@H](C)CO)C(=O)CCCn2nncc2CO[C@@H]1CN(C)Cc1ccncc1	x	x	x	x	n	x	x
COc1ccc(NC(C)=O)c(C)c1	n	n	n	n	n	x	x
CC(NC(=O)CSc1nc2sc3c(c2c(=O)n1-c1ccccc1)CCCC3)c1ccccc1 (centres undefined)	n	n	51	n	n	n	x
CCCn1nc(C(=O)Nc2nc(-c3ccccn3)cs2)c2ccccc2c1=O	n	n	62	n	n	50	53
